# Laboratory results from PubChem BioAssay (NCATS).
# Several values for one entry are separate records, joined by “and”; a condition that tells them apart may be missing. Equal values may be shown once. Results filed as inconclusive are left out. A call without a number means that no potency is given here. Activity calls are given as the source filed them. Calls follow the shape of the dose curve; as a rule, active = well fitted curve in the direction sought with a large enough effect; inconclusive = small, poorly fitted or top-dose-only effect, or another doubt; inactive = no such curve, though single readings can be large; an effect the other way counts as inactive or inconclusive.
# Experiments:
# [1] = qHTS of pediatric cancer cell lines to identify multiple opportunities for drug repurposing: Confirmatory screen for control Hh wild type fibroblast cells (AID 1347121); also: nearly all actives have a fitted effect of over 70% in size; also: potency is read from the fitted curve at half-maximal effect
# In short: (§1)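 Cells (500-1,000/well) in growth media were settled 5 h at 37 degrees C, then given compounds for 48 h. Viability was read as CellTiter-Glo luminescence. Primary runs used MIPE at 11 points (0.78 nM-46 µM) and NPC at 8 points (0.59 nM-46 µM); follow-ups used 11 points.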
# [2] = qHTS of pediatric cancer cell lines to identify multiple opportunities for drug repurposing: Confirmatory screen for Rh41 cells (AID 1347123);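 also: 48 h compound exposure; nearly all actives have a fitted effect of over 60% in size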; also: potency is read from the fitted curve at half-maximal effect
# In short: as §1
# [3] = qHTS of pediatric cancer cell lines to identify multiple opportunities for drug repurposing: Confirmatory screen for RD cells (AID 1347124);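 also: cells exposed to compound for 48 h before viability readout; nearly all actives have a fitted effect of over 65% in size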; also: potency is read from the fitted curve at half-maximal effect
# In short: as §1
# [4] = qHTS of pediatric cancer cell lines to identify multiple opportunities for drug repurposing: Confirmatory screen for Rh18 cells (AID 1347125); also: nearly all actives have a fitted effect of over 55% in size; also: potency is read from the fitted curve at half-maximal effect
# In short: as §1
# [5] = qHTS of pediatric cancer cell lines to identify multiple opportunities for drug repurposing: Confirmatory screen for Rh30 cells (AID 1347126); also: nearly all actives have a fitted effect of over 55% in size; also: potency is read from the fitted curve at half-maximal effect
# In short: as §1
# [6] = qHTS of pediatric cancer cell lines to identify multiple opportunities for drug repurposing: Confirmatory screen for OHS-50 cells (AID 1347128);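 also: compound exposure lasted 48 h at 37 degrees C; nearly all actives have a fitted effect of over 55% in size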; also: potency is read from the fitted curve at half-maximal effect
# In short: as §1
# [7] = qHTS of pediatric cancer cell lines to identify multiple opportunities for drug repurposing: Confirmatory screen for SK-N-SH cells (AID 1347129);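 also: cells exposed to compound for 48 h before viability read; nearly all actives have a fitted effect of over 60% in size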; also: potency is read from the fitted curve at half-maximal effect
# In short: as §1
# [8] = tested on: Zika virus NS2B-NS3 protease; experiment: Primary screen GU AMC qHTS for Zika virus inhibitors (AID 1347154); also: nearly all actives have a fitted effect of over 70% in size
# In short: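 Unlinked Zika NS2B hydrophilic domain/NS3 protease domain noncovalent complex (25 nM final) in 10 mM Tris-HCl pH 8.0, 0.01% Tween 20, with AMC peptide substrate. Fluorescence (ex 340, em 450 nm) change over 15 min, room temperature; percent inhibition fitted to 4-parameter Hill equation.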
# [9] = qHTS of pediatric cancer cell lines to identify multiple opportunities for drug repurposing: Confirmatory screen for Saos-2 cells (AID 1347127); also: nearly all actives have a fitted effect of over 60% in size; also: potency is read from the fitted curve at half-maximal effect
# In short: as §1
# [10] = tested on: Zika virus NS2B-NS3 protease (unlinked complex); experiment: Primary screen GU Rhodamine qHTS for Zika virus inhibitors: Unlinked NS2B-NS3 protease assay (AID 1347159); also: nearly all actives have a fitted effect of over 60% in size
# In short: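 Unlinked NS2B/NS3, 25 nM; Rhod110 peptide, 1.5 microM; compounds, up to 114 microM. Reaction run 15 min at RT in 10 mM Tris-HCl pH 8.0, 0.01% Tween 20; kinetic fluorescence change fitted with a 4-parameter Hill model.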
# [11] = tested on: Zika virus NS2B-NS3 protease (linked construct); experiment: Primary screen NINDS Rhodamine qHTS for Zika virus inhibitors (AID 1347160); also: nearly all actives have a fitted effect of over 55% in size
# In short: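 Single-chain NS2B-NS3 protease, 25 nM, pH 8.0; compounds preincubated 15 min. Activity: Rhodamine110 release from 1.5 microM substrate over 15 min, room temperature, data fitted to 4-parameter Hill.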
# [12] = molecular target: Furin (Homo sapiens) (UniProt P09958); experiment: Furin counterscreen qHTS for Zika virus inhibitors (AID 1347149);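 also: purified recombinant full-length human furin enzyme at 5 nM; fluorescence gain from furin cutting a BOC-RVRR-AMC peptide substrate over 15 min; top concentration of the series differs between compounds; nearly all actives have a fitted effect of over 70% in size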
# Sequence of Furin (Homo sapiens) (P09958 whole entry, looked up): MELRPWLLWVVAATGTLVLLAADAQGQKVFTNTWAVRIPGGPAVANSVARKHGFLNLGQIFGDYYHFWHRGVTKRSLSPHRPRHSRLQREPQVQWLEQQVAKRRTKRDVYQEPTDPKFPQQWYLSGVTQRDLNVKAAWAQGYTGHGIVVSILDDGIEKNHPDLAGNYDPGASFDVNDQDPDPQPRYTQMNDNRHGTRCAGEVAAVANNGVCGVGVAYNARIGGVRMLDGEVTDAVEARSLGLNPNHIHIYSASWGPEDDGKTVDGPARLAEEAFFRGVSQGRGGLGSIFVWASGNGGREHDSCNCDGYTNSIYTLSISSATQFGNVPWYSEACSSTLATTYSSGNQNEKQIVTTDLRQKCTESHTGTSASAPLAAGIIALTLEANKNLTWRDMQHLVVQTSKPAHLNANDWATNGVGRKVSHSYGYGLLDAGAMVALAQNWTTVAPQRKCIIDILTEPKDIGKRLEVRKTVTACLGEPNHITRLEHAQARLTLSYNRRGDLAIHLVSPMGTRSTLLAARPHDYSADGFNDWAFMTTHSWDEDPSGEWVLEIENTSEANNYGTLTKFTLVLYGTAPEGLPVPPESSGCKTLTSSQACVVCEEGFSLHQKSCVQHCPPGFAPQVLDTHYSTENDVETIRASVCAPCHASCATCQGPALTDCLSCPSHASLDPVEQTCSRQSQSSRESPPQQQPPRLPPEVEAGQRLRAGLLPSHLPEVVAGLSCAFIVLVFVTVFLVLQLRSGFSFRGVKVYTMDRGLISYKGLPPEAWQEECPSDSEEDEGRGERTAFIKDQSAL
# In short: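 Counterscreen measures cleavage of 2 microM BOC-RVRR-AMC, below its ~15 microM Km, by 5 nM full-length human furin at pH 7.0 after a 15-min compound preincubation. Inhibition derives from the 15-min fluorescence increase at 37C.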
# [13] = Confirmatory screen NINDS Rhodamine qHTS for Zika virus inhibitors (AID 1347161)
# In short: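 Kinetic fluorescence (Ex 480 nm, Em 540 nm) over 15 min with 1.5 microM Rhodamine110 peptide and 25 nM linked protease.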
# [14] = tested on: Zika virus NS2B-NS3 protease (linked); experiment: 384 well plate NINDS AMC confirmatory qHTS for Zika virus inhibitors (AID 1347163); conditions: Recombinant NS2B-NS3 protease, Ac-VKTGKR-AMC fluorescence; also: potency is read from the fitted curve at half-maximal effect; nearly all actives have a fitted effect of over 50% in size
# In short: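 Fluorescence at 355/460 nm was read after 25 minutes of cleavage of 30 microM Ac-VKTGKR-AMC at room temperature, in the dark. Before substrate addition, compounds (up to 1 mM final) sat ~15 minutes with 5, 30 or 60 nM linked protease. Signals were normalized to no-enzyme and no-inhibitor wells.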
SMILES,Potency [1],Potency [2],Potency [3],Potency [4],Potency [5],Potency [6],Potency [7],Potency [8],Potency [9],Potency [10],Potency [11],Potency [12],Potency [13],Potency [14]
O=C(O)COc1nc(Cl)c(Cl)cc1Cl,inactive,inactive,inactive,inactive,inactive,inactive,inactive,inactive,–,–,–,–,–,–
Cc1ccccc1-n1c(Cn2cnc3c(N)ncnc32)nc2cccc(C)c2c1=O,inactive,inactive,inactive,inactive,inactive,inactive,inactive,inactive,inactive,inactive,inactive,–,–,–
CC(C)N[C@@H]1CCn2c(=O)[nH]c3cccc(c32)[C@@H]1O,inactive,inactive,inactive,inactive,inactive,inactive,inactive,inactive,inactive,–,–,–,–,–
COc1cc([C@@H]2c3cc4c(cc3[C@@H](O)C3COC(=O)C32)OCO4)cc(OC)c1O (stereo not given in full),inactive,–,–,inactive,inactive,inactive,inactive,inactive,inactive,–,–,–,–,–
CCCCCC[C@H]1C(=O)O[C@H](C)[C@H](NC(=O)c2cccc(NC=O)c2O)C(=O)O[C@@H](C)[C@@H]1OC(=O)CC(C)C,16.5 nM (active),–,–,–,–,–,9350 nM (active),–,–,–,–,–,–,–
COc1ccc2c(c1)CN(C)CC2c1ccc(Cl)c(Cl)c1 (stereo not given),inactive,18500 nM (active),–,–,–,23300 nM (active),–,inactive,23300 nM (active),–,–,–,–,–
CC(C)(O)C=CC(=O)[C@](C)(O)[C@H]1[C@H](O)C[C@]2(C)[C@@H]3CC=C4[C@@H](C=C(O)C(=O)C4(C)C)[C@]3(C)C(=O)C[C@@]12C,2610 nM (active),208 nM (active),465 nM (active),147 nM (active),827 nM (active),1470 nM (active),264 nM (active),inactive,147 nM (active),–,–,–,–,–
CC(=Cc1csc(C)n1)[C@@H]1C[C@H]2O[C@@H]2CCC[C@H](C)[C@@H](O)[C@@H](C)C(=O)C(C)(C)[C@@H](O)CC(=O)O1,inactive,36.9 nM (active),46.5 nM (active),–,–,32.9 nM (active),–,inactive,29.3 nM (active),–,–,–,–,–
CS(=O)(=O)c1ccc(C(=O)C2C(=O)CCCC2=O)c([N+](=O)[O-])c1,inactive,inactive,inactive,inactive,inactive,inactive,inactive,–,inactive,–,–,–,–,–
Cc1[nH]nc2ccc(-c3cncc(OC[C@@H](N)Cc4c[nH]c5ccccc45)c3)cc12,18500 nM (active),–,inactive,4650 nM (active),–,2610 nM (active),2960 nM (active),inactive,2610 nM (active),inactive,inactive,–,–,–
CCCN1CCO[C@@H]2c3cc(O)ccc3OC[C@@H]21,inactive,inactive,inactive,–,8270 nM (active),–,inactive,inactive,–,–,–,–,–,–
Cc1c(N)nc([C@H](CC(N)=O)NC[C@@H](N)C(N)=O)nc1C(=O)N[C@H](C(=O)N[C@@H](C)[C@H](O)[C@@H](C)C(=O)N[C@@H](C(=O)NCCc1nc(-c2nc(C(=O)NCCC[S+](C)C)cs2)cs1)[C@@H](C)O)C(O[C@H]1O[C@H](CO)[C@H](O)[C@@H](O)[C@@H]1O[C@H]1O[C@H](CO)[C@@H](O)[C@H](OC(N)=O)[C@H]1O)c1cnc[nH]1 (stereo not given in full),inactive,inactive,–,–,inactive,inactive,–,inactive,inactive,–,–,–,–,–
CC[C@@H]1[C@@H](C)O[C@@](O)([C@@H](C)[C@H](O)[C@H](C)[C@H]2OC(=O)C=CC=C[C@@H](C)[C@@H]([C@@H](C)[C@@H](O)[C@H](C)[C@@]3(O)C[C@H](O[C@H]4C[C@H](O)[C@H](O)[C@H](C)O4)[C@H](CC)[C@@H](C)O3)OC(=O)C=CC=C[C@@H]2C)C[C@H]1O[C@H]1C[C@H](O)[C@H](O)[C@H](C)O1,inactive,–,inactive,inactive,–,inactive,–,inactive,inactive,–,–,–,–,–
C[C@@H]1CC[C@@]2(OC1)O[C@H]1C[C@H]3[C@@H]4CC=C5C[C@@H](O[C@@H]6O[C@H](CO)[C@@H](O[C@@H]7O[C@@H](C)[C@H](O)[C@@H](O)[C@@H]7O)[C@H](O)[C@@H]6O[C@@H]6O[C@@H](C)[C@H](O)[C@@H](O)[C@@H]6O)CC[C@]5(C)[C@@H]4CC[C@]3(C)[C@@H]1[C@H]2C,13100 nM (active),–,–,10400 nM (active),4140 nM (active),5220 nM (active),16600 nM (active),inactive,5220 nM (active),–,–,–,–,–
CC1=C(O)C(=O)C=C2C1=CC=C1[C@@]2(C)CC[C@@]2(C)[C@@H]3C[C@](C)(C(=O)O)CC[C@]3(C)CC[C@]12C,4140 nM (active),1470 nM (active),1170 nM (active),2330 nM (active),1850 nM (active),2610 nM (active),2960 nM (active),–,3290 nM (active),–,–,inactive,5.53 µM (active) and 2.77 µM (active),79400 nM (active)
